PubChem BioAssay (Tox21)
Records with an inconclusive call do not appear. A call without a number means that no potency is given here. Calls of active or inactive are those of the source. Unless noted, the call rests on the fitted dose curve; in most records, active means well fitted curve in the direction sought with a large enough effect in the repeat runs; inconclusive means weak or mixed curves; inactive means no such curve, though single readings can be large; an effect the other way counts as inactive or inconclusive.

Experiments:
[1] = qHTS assay to identify small molecule antagonists of the glucocorticoid receptor (GR) signaling pathway - cell viability counter screen (AID 720693); further: nearly all actives have a fitted effect of over 55% in size
[2] = qHTS assay for identifying genotoxic compounds that show differential cytotoxicity against isogenic chicken DT40 cell lines with known DNA damage response pathways - wild type cell line (AID 743012); further: nearly all actives have a fitted effect of over 60% in size; further: potency means the concentration at half of the fitted maximal effect
In short: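 Parental DNA repair-proficient DT40 cells, 300 per well, were pre-incubated ~0.5 h at 37 C/5% CO2, pin-dosed with compounds in DMSO, then incubated 40 h. Viability was read as CellTiter-Glo luminescence after 30 min at room temperature.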

[3] = qHTS assay for identifying genotoxic compounds that show differential cytotoxicity against isogenic chicken DT40 cell lines with known DNA damage response pathways - Rev3 mutant cell line (AID 743014); further: nearly all actives have a fitted effect of over 55% in size; further: potency means the concentration at half of the fitted maximal effect
[4] = qHTS assay for identifying genotoxic compounds that show differential cytotoxicity against isogenic chicken DT40 cell lines with known DNA damage response pathways - Rad54/Ku70 mutant cell line (AID 743015); further: nearly all actives have a fitted effect of over 60% in size; further: potency means the concentration at half of the fitted maximal effect
[5] = qHTS assay to identify small molecule antagonists of the androgen receptor (AR) signaling pathway - cell viability counter screen (AID 743033; further: nearly all actives have a fitted effect of over 45% in size)
[6] = biological target: Androgen receptor (Homo sapiens) (UniProt P10275); assay: qHTS assay to identify small molecule antagonists of the androgen receptor (AR) signaling pathway (AID 743035; active means well fitted inhibition curve with a large enough effect in the signal ratio in the repeat runs, not every such curve was filed as active; the % refers to the signal ratio)
In short: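 HEK293 cells stably carrying a UAS-driven beta-lactamase reporter (AR-UAS-bla GripTite) were plated for 4 h at 37C, then given compound and the agonist R1881 and incubated 16 h. Reporter activity was read by LiveBLAzer B/G FRET fluorescence after 2 h at room temperature.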

[7] = biological target: Androgen receptor (Homo sapiens) (UniProt P10275); assay: qHTS assay to identify small molecule agonists of the androgen receptor (AR) signaling pathway (AID 743036; active means well fitted activation curve with a large enough effect in the signal ratio in the repeat runs, with a control signal flat, not every such curve was filed as active; the % refers to the signal ratio)
In short: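 Activation was read as beta-lactamase FRET signal from LiveBLAzer B/G substrate, added for 2 h at room temperature. Before that, GeneBLAzer AR-UAS-bla GripTite (HEK293) cells had 16 h compound exposure at 37C.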

[8] = qHTS assay to identify small molecule antagonists of the androgen receptor (AR) signaling pathway using the MDA cell line - cell viability counter screen (AID 743041; further: nearly all actives have a fitted effect of over 45% in size)
In short: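 MDA-kb2 AR-luc cells (MMTV-luciferase, AR/GR responsive) treated with compounds plus R1881 agonist for 16 h at 37C. CellTiter-Fluor added at 15.5 h; fluorescence read after 30 min in the same wells.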

[9] = biological target: Androgen receptor (Homo sapiens) (UniProt P10275); assay: qHTS assay to identify small molecule antagonists of the androgen receptor (AR) signaling pathway using the MDA cell line (AID 743042; further: nearly all actives have a fitted effect of over 55% in size)
In short: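 MDA-kb2 breast carcinoma cells carrying MMTV-luciferase (AR/GR responsive) were co-treated with compounds and the agonist R1881 for 16 h at 37C. Inhibition read as ONE-Glo luminescence; CellTiter-Fluor fluorescence measured in parallel for cytotoxicity.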

[10] = qHTS assay to identify small molecule antagonists of the thyroid receptor (TR) signaling pathway - cell viability counter screen (AID 743064); further: nearly all actives have a fitted effect of over 50% in size; further: potency means the concentration at half of the fitted maximal effect
In short: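 In-well cytotoxicity read by CellTiter-Fluor (30 min, 37 C) following 23.5 h exposure of GH3 cells bearing a TRE-luciferase sensor. Compounds were added alongside 1 nM (final) T3 to drive TR transactivation.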

[11] = qHTS assay to identify small molecule antagonists of the thyroid receptor (TR) signaling pathway (AID 743065); further: nearly all actives have a fitted effect of over 55% in size; further: potency means the concentration at half of the fitted maximal effect
In short: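 GH3.TRE-Luc rat pituitary cells (two TREs driving luciferase) were dosed with compound, then stimulated with 1 nM T3 (final) for 23.5 h at 37 C. ONE-Glo luminescence was the read-out, with CellTiter-Fluor fluorescence as the cytotoxicity counter-screen.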

[12] = test system: thyroid hormone receptor (rat, GH3 cells); assay: qHTS assay to identify small molecule agonists of the thyroid receptor (TR) signaling pathway (AID 743066; calls by dose curve)
[13] = biological target: Estrogen receptor (Homo sapiens) (UniProt P03372); assay: qHTS assay to identify small molecule antagonists of the estrogen receptor alpha (ER-alpha) signaling pathway (AID 743069; active means well fitted curve in the direction sought with a large enough effect in the signal ratio in the repeat runs, not every such curve was filed as active; the % refers to the signal ratio)
In short: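 HEK293 ER-alpha-UAS-bla GripTite cells, held overnight in 2% charcoal-stripped FBS, 5,000 cells/well, preincubated 4 h, then compound plus 17beta-estradiol for 18 h at 37C. Beta-lactamase read by LiveBLAzer B/G FRET substrate, 2 h at room temperature.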

[14] = qHTS assay to identify small molecule antagonists of the estrogen receptor alpha (ER-alpha) signaling pathway - cell viability counter screen (AID 743074; calls by dose curve;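 further: HEK293 cells carrying ER-alpha-UAS-bla reporter stimulated with 17beta-estradiol; nearly all actives have a fitted effect of over 45% in size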)
[15] = biological target: Estrogen receptor (Homo sapiens) (UniProt P03372); assay: qHTS assay to identify small molecule agonists of the estrogen receptor alpha (ER-alpha) signaling pathway (AID 743075; calls by dose curve)
[16] = biological target: Estrogen receptor (Homo sapiens) (UniProt P03372); assay: qHTS assay to identify small molecule agonists of the estrogen receptor alpha (ER-alpha) signaling pathway using the BG1 cell line (AID 743079); further: nearly all actives have a fitted effect of over 20% in size; further: potency means the concentration at half of the fitted maximal effect
[17] = qHTS assay to identify small molecule antagonists of the estrogen receptor alpha (ER-alpha) signaling pathway using the BG1 cell line (AID 743080; calls by dose curve;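 further: BG1 cells stimulated with 17beta-estradiol alongside compound; series mostly up to about 70 µM; nearly all actives have a fitted effect of over 25% in size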)
In short: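 Endogenous full-length ER-alpha in BG1-Luc-4E2 cells drives a stably integrated 4×ERE luciferase gene; compounds were tested against 17beta-estradiol over 21.5 h, with luminescence and multiplexed viability fluorescence recorded.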

[18] = qHTS assay to identify small molecule antagonists of the estrogen receptor alpha (ER-alpha) signaling pathway using the BG1 cell line - cell viability counter screen (AID 743081);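 further: compound given together with 17beta-estradiol as the ER stimulus; series mostly up to about 70 µM; nearly all actives have a fitted effect of over 45% in size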
[19] = biological target: Aromatase (Homo sapiens) (UniProt P11511); assay: qHTS assay to identify aromatase inhibitors (AID 743083)
[20] = qHTS assay to identify aromatase inhibitors - cell viability counter screen (AID 743084)

Sequence of Estrogen receptor (Homo sapiens) (P03372 whole entry, looked up): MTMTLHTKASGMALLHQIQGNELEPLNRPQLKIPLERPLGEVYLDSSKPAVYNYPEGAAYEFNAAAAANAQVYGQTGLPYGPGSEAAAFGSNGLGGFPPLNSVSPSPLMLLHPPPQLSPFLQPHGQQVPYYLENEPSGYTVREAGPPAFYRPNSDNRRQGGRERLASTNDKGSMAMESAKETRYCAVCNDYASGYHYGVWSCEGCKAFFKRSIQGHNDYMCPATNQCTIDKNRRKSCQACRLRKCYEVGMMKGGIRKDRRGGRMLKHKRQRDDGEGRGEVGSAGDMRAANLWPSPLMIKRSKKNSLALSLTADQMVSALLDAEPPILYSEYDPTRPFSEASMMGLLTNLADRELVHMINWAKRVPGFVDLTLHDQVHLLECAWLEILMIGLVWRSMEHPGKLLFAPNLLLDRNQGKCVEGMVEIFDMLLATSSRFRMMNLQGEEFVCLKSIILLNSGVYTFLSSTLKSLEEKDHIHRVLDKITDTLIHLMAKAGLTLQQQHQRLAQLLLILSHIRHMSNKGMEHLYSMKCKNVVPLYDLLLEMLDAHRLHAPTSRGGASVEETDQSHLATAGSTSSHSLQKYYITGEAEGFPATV
Sequence of Androgen receptor (Homo sapiens) (P10275 whole entry, looked up): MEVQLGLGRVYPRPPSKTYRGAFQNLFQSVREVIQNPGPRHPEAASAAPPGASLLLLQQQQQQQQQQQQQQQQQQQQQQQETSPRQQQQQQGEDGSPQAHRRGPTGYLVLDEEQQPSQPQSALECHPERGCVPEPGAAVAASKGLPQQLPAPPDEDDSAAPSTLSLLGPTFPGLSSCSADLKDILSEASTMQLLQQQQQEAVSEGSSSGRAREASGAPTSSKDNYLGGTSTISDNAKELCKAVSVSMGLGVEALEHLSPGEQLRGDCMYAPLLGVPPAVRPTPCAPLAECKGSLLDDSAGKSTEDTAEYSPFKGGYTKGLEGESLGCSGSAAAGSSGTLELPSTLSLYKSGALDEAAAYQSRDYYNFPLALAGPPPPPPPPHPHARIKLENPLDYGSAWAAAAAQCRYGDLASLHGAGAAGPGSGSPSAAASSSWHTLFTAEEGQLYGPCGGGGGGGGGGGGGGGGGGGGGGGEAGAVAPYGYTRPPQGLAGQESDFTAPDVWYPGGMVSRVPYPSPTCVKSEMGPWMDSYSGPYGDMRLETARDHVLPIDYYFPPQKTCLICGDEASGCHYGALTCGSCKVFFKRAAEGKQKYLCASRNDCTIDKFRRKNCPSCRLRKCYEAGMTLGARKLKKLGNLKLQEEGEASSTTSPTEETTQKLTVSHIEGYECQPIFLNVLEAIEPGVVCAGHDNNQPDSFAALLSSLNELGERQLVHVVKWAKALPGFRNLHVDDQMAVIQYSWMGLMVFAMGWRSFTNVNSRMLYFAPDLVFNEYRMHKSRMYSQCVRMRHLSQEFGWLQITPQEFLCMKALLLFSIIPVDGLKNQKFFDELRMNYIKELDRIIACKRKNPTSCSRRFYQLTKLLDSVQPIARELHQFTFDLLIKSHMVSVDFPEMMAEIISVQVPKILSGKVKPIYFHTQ
Sequence of Aromatase (Homo sapiens) (P11511 whole entry, looked up): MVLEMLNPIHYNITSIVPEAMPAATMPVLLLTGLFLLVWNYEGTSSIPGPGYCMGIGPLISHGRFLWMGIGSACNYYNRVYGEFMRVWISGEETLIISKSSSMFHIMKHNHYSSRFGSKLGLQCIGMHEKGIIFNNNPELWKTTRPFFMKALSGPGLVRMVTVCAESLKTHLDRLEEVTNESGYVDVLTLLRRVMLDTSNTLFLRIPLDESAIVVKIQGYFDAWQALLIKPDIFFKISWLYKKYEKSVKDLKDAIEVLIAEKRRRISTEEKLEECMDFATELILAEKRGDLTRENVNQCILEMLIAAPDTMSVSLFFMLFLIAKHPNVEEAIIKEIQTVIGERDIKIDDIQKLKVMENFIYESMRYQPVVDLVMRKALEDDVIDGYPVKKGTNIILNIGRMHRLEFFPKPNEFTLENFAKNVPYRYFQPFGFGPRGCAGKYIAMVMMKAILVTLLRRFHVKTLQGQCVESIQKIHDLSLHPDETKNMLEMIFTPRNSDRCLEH

SMILES	outcome [1]	Potency [2]	Potency [3]	Potency [4]	outcome [5]	Potency [6]	outcome [7]	Potency [8]	outcome [9]	Potency [10]	Potency [11]	outcome [12]	Potency [13]	Potency [14]	outcome [15]	Potency [16]	outcome [17]	Potency [18]	Potency [19]	Potency [20]
Cc1ccsc1C(=CCCN1CCC[C@@H](C(=O)O)C1)c1sccc1C	inactive	inactive	inactive	inactive	inactive	inactive	inactive	inactive	inactive	inactive	inactive	inactive	inactive	inactive	inactive	21.1 µM (active)	inactive	inactive	inactive	inactive
Cc1ccc(C)c(N)c1	inactive	inactive	inactive	inactive	inactive			inactive		inactive	inactive	inactive	inactive	inactive	inactive	77 µM (active)	inactive	inactive	inactive	inactive
NS(=O)(=O)c1cc(-c2nn[nH]n2)c(NCc2cccs2)cc1Cl	inactive	inactive	inactive	inactive	inactive			inactive		inactive	inactive	inactive	inactive	inactive	inactive	inactive	inactive	inactive	inactive	inactive
CCC1(C)NC(=O)NC1=O (stereo not drawn)	inactive	inactive	inactive	inactive	inactive			inactive		inactive	inactive	inactive						inactive	inactive	inactive
CC1(C)C(=O)N(Cl)C(=O)N1Br	inactive	inactive	inactive	inactive	inactive			inactive		inactive	inactive	inactive		inactive				inactive	inactive	inactive
FC(F)(F)C(Cl)(Cl)Cl	inactive	inactive	inactive	inactive	inactive			inactive		inactive	inactive	inactive	inactive	inactive	inactive	inactive	inactive	inactive	inactive	inactive
NC/C=C/C(=O)O	inactive	inactive	inactive	inactive	inactive			inactive		inactive	inactive	inactive		inactive				inactive	inactive	inactive
O=S(=O)(O)C(F)(F)F	inactive	inactive	inactive	inactive	inactive			inactive		inactive	inactive	inactive	inactive	inactive	inactive		inactive	inactive	inactive	inactive
Cc1ccc([N+](=O)[O-])c(N)c1	inactive	inactive	inactive	inactive	inactive			inactive		inactive	inactive	inactive		inactive				inactive	inactive	inactive
O=C(O)c1ccccc1Nc1cc(Cl)ccc1C(=O)O	inactive	inactive	inactive	inactive	inactive			inactive		inactive	inactive	inactive			inactive	inactive	inactive	inactive	inactive	inactive
Cc1ccc([N+](=O)[O-])cc1Cl	inactive	inactive	inactive	inactive	inactive			inactive		inactive	inactive	inactive		inactive				inactive	inactive	inactive
CCOc1ccc(OCC)c(Cl)c1	inactive	inactive	inactive	inactive	inactive			inactive		inactive	inactive	inactive	inactive	inactive	inactive	inactive	inactive	inactive	inactive	inactive
CCOC(=O)c1ccccc1O	inactive	inactive	inactive	inactive	inactive			inactive		inactive	inactive	inactive		inactive				inactive	inactive	inactive
CC(=O)Oc1cc(C(C)C)c(OCCN(C)C)cc1C	inactive	inactive	inactive	inactive	inactive			inactive		inactive	inactive	inactive		inactive					inactive	inactive
Cc1c(-c2ccccc2)oc2c(C(=O)OCCN3CCCCC3)cccc2c1=O	inactive	inactive	inactive	inactive	inactive			inactive		inactive	inactive	inactive	inactive	inactive	inactive	inactive	inactive	inactive		inactive
FC(F)(F)c1ccccc1	inactive	inactive	inactive	inactive	inactive			inactive		inactive	inactive	inactive	inactive		inactive	inactive	inactive	inactive	inactive	inactive
CC1=NN(c2cc(Cl)c(S(=O)(=O)O)cc2Cl)C(=O)C1N=Nc1ccc(S(=O)(=O)O)cc1 (stereo not drawn)	inactive	inactive	inactive	inactive	inactive			inactive		inactive	inactive	inactive		inactive				inactive	inactive	
CC(C)(C)C1CCCCC1=O (stereo not drawn)	inactive	inactive	inactive	inactive	inactive			inactive		inactive	inactive	inactive	inactive	inactive	inactive	inactive	inactive	inactive	inactive	inactive
CCCCCCCCc1ccc(S(=O)(=O)O)cc1	inactive	inactive	inactive	inactive	inactive			inactive		inactive	inactive	inactive						inactive	inactive	inactive

SMILES	outcome [1]	Potency [2]	Potency [3]	Potency [4]	outcome [5]	Potency [6]	outcome [7]	Potency [8]	outcome [9]	Potency [10]	Potency [11]	outcome [12]	Potency [13]	Potency [14]	outcome [15]	Potency [16]	outcome [17]	Potency [18]	Potency [19]	Potency [20]
OCCN1CCN(CCO)CC1	inactive	inactive	inactive	inactive	inactive			inactive		inactive	inactive	inactive		inactive				inactive	inactive	inactive
Cc1cccc(C)c1NC(=O)CN1CCCCCC1	inactive	inactive	inactive	inactive	inactive			inactive		inactive	inactive	inactive	inactive	inactive	inactive	inactive	inactive	inactive	inactive	inactive
CCCCNc1cc(C(=O)O)cc(S(N)(=O)=O)c1Oc1ccccc1	inactive	inactive	inactive	inactive	inactive			inactive		inactive	inactive	inactive		inactive				inactive	inactive	inactive
CCCCNCCCC	inactive	inactive	inactive	inactive	inactive			inactive		inactive	inactive	inactive		inactive				inactive	inactive	inactive
CCOc1ccccc1N	inactive	inactive	inactive	inactive	inactive			inactive		inactive	inactive	inactive	inactive	inactive	inactive	inactive	inactive	inactive	inactive	inactive
CCOc1ccc(NC(N)=O)cc1	inactive	inactive	inactive	inactive	inactive			inactive		inactive	inactive	inactive	inactive	inactive	inactive		inactive	inactive	inactive	inactive
CC1=C(O)C(=O)OC1C (stereo not drawn)	inactive	inactive	inactive	inactive	inactive			inactive		inactive	inactive	inactive		inactive				inactive	inactive	inactive
O=C1CCCCCCCCCCC(=O)OCCO1	inactive	inactive	inactive	inactive	inactive			inactive		inactive	inactive	inactive	inactive		inactive	inactive		inactive	inactive	inactive
CCC/C=C/CO	inactive	inactive	inactive	inactive	inactive			inactive		inactive	inactive	inactive		inactive	inactive	inactive	inactive	inactive		
CCN[C@H]1CN(CCCOC)S(=O)(=O)c2sc(S(N)(=O)=O)cc21	inactive	inactive	inactive	inactive	inactive			inactive		inactive	inactive	inactive	inactive	inactive	inactive	inactive	inactive	inactive	inactive	inactive
ClC(Cl)Cl	inactive	inactive	inactive	inactive	inactive			inactive		inactive	inactive	inactive		inactive				inactive	inactive	inactive
CC1CN(c2ccccc2)NC1=O (stereo not drawn)	inactive	inactive	inactive	inactive	inactive			inactive		inactive	inactive	inactive		inactive				inactive	inactive	inactive
CCCCOc1cc(C(=O)NCCN(CC)CC)c2ccccc2n1	inactive	11.4 µM (active)	5.07 µM (active)	10.1 µM (active)	inactive			inactive		11.4 µM (active)	10.1 µM (active)	inactive		inactive				inactive	inactive	inactive
C=CC1CO1 (stereo not drawn)	inactive	inactive	inactive	inactive	inactive			inactive		inactive	inactive	inactive		inactive				inactive	inactive	inactive
OCC(CBr)(CBr)CBr	inactive	inactive	inactive	inactive	inactive			inactive		inactive	inactive	inactive	inactive	inactive	inactive	inactive	inactive	inactive		inactive
CN1CCN(c2c(F)cc3c(=O)c(C(=O)O)cn4c3c2SCC4)CC1	inactive	10.6 µM (active)	18.8 µM (active)	21.1 µM (active)	inactive			inactive		inactive	inactive	inactive	inactive	inactive	inactive	inactive	inactive	inactive	inactive	inactive
Cc1ccc(C(C)C)cc1O	inactive	inactive	inactive	inactive	inactive			inactive		inactive	inactive	inactive		inactive				inactive	inactive	inactive
COc1nc(C)nc(NC(=O)NS(=O)(=O)c2ccccc2OCCCl)n1	inactive	inactive	inactive	inactive	inactive			inactive		inactive	inactive	inactive	inactive	inactive	inactive		inactive	inactive	inactive	inactive
